# Assay results taken from PubChem BioAssay AID485367 (National Center for Advancing Translational Sciences (NCATS), 2010).
# Several values for one entry are separate records, joined by “and”; a condition that tells them apart may be missing. Equal values may be shown once. The whole screen tested about 330,000 compounds, of which about 560 (0.17%) were called active. Roughly 1% stayed inconclusive and do not appear here. The sample holds actives, similar compounds and a random draw of the others, so the mix is not that of the screen. The call rests on the fitted dose curve; in most records, active means well fitted inhibition curve with a large enough effect; inconclusive means small, poorly fitted or top-dose-only effect, or effect the other way; inactive means flat fitted curve, though single readings scatter.
# Biological target: ATP-dependent 6-phosphofructokinase (Trypanosoma brucei brucei) (UniProt O15648)
# Assay: qHTS Assay to Find Inhibitors of T. brucei phosphofructokinase; further: nearly all actives have a fitted effect of over 60% in size;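 on activity, negative = inhibition: 0% = uninhibited 1x PFK enzyme wells and -100% = no-enzyme wells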
# Details: T. brucei PFK, ADP-Glo luminescence; series mostly up to 57.5 µM; activity, negative = inhibition: at the top concentration
# In short: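 Activity is normalized to no-enzyme wells (full inhibition) and 1.25 nM enzyme wells (no inhibition). Reaction: 0.5 mM F6P, 0.1 mM ATP, 45 min RT, ADP-Glo luminescence; concentration-response curves fitted and classed by quality.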
# Potency means the concentration at half of the fitted maximal effect.
# Chain of ATP-dependent 6-phosphofructokinase (Trypanosoma brucei brucei) (O15648 whole entry, looked up): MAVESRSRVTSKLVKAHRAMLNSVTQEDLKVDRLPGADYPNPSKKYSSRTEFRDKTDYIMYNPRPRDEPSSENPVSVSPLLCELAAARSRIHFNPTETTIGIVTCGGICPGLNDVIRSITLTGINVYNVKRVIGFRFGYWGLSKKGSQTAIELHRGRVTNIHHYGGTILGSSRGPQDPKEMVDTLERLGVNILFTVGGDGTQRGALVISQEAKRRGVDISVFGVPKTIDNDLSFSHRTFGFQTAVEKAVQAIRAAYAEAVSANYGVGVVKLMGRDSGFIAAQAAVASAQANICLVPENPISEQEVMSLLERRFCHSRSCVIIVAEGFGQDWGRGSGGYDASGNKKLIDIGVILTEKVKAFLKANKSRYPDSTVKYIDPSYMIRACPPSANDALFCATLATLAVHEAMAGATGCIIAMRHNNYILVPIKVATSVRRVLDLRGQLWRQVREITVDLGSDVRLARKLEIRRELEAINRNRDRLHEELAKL
Structure (SMILES),"activity, negative = inhibition",Potency
CCCCn1c(N)c(N(Cc2ccccc2OC)C(=O)COc2cc(C)ccc2Cl)c(=O)[nH]c1=O,24.8% (inactive),–
O=C(c1ccccn1)c1ncc(C(F)(F)F)cc1Cl,-1.9% (inactive),–
O=[N+]([O-])c1ccc(N2CCN(c3ccc(O)cc3)CC2)c(Cl)c1,2.76% (inactive),–
O=C1CSc2ccc(C(=O)NCc3ccccn3)cc2N1,-9.69% (inactive),–
COCCOC(=O)c1c(C)oc2cc(Br)c(OCC(N)=O)cc12,-0.993% (inactive),–
CCOC(=O)C1C(=O)C=C(c2ccc(OC)cc2)CC1c1ccco1 (stereo not given),1.24% (inactive),–
O=C(CN(CC1CCCO1)C(=O)CNS(=O)(=O)c1ccc(F)cc1)NCc1ccco1 (stereo not given),-5.87% (inactive),–
Cc1cccc(NC(=S)Nc2ccc3cn[nH]c3c2)c1,3.21% (inactive),–
COCCN1C(=O)N(c2ccc(Cl)cc2)C(=O)C1CC(=O)Nc1cc(OC)cc(OC)c1 (stereo not given),3.53% (inactive),–
O=C(COC(=O)c1cccc(Cl)c1)Nc1ccc2[nH]c(=O)[nH]c2c1,-4.67% (inactive),–
CCOC(=O)c1cnc(SC)nc1Sc1ccc(Cl)cc1Cl,-2.53% (inactive),–
Cc1cccc(-n2c(N)c(C(=O)N3CCN(C)CC3)sc2=S)c1,–,12 µM (active)
O=C(CC1C(=O)NCCN1CC(c1ccccc1)c1ccccc1)NCC1CCOCC1 (stereo not given),-13.1% (inactive),–
N/C(=N\OC(=O)Nc1ccc(Cl)c(Cl)c1)c1ncc(C(F)(F)F)cc1Cl,–,13.5 µM (active)
COC(=O)CNC(=O)c1ccc2c(c1)S(=O)(=O)c1ccccc1C2=O,-1.45% (inactive),–
CCOC(=O)c1c(/N=C/C2C(=O)CC(C)(C)CC2=O)sc(C)c1C,2.63% (inactive),–
Cc1ccc2c(c1)N(S(=O)(=O)c1cc(-c3cc(C)no3)ccc1C)CCO2,-4.63% (inactive),–
O=C(COC(=O)C12CC3CC(CC(C3)C1)C2)NCc1ccco1,3.92% (inactive),–
CC(C)c1ccc(NC(=O)Cn2ncc3ccccc32)cc1,2.07% (inactive),–
O=C(CN1C(=O)NC2(CCCC2)C1=O)Nc1ccc(F)c(F)c1F,-0.645% (inactive),–
CCCN(CC(=O)Nc1ccc(OC)c(OC)c1)CC(=O)Nc1ccc(F)c(F)c1F,-5.89% (inactive),–
CC(=O)NCc1ccc(-c2csc(NC(=O)CCCc3nc4ccccc4c(=O)[nH]3)n2)cc1,1.84% (inactive),–
CC(NC(=O)CCCC1CCCCC1)c1ccc(S(N)(=O)=O)cc1 (stereo not given),-0.196% (inactive),–
Cc1ccc(N2C(=O)C(CC(=O)Nc3cccc(F)c3)N(CCc3ccncc3)C2=O)cc1 (stereo not given),-1.36% (inactive),–
CC(Oc1cc2oc(=O)c3c(c2cc1Cl)CCCC3)C(=O)NCc1ccncc1 (stereo not given),0.885% (inactive),–
O=c1[nH]c(=S)[nH]c2[nH]c(=S)[nH]c12,–,16.9 µM (active) and 13.5 µM (active)
COc1cccc(S(=O)(=O)NCc2ccc(C(=O)NCc3ccccn3)cc2)c1,-1.83% (inactive),–

Structure (SMILES),"activity, negative = inhibition",Potency
Cc1ccc(CN(C)Cc2cc(=O)oc3cc(C)c(Cl)cc23)cc1,0.644% (inactive),–
O=C(CCN1C(=O)C2C3C=CC(C3)C2C1=O)Oc1ccc2ccccc2c1 (stereo not given),2.74% (inactive),–
O=C(Nc1nnc(Cc2ccc(Cl)cc2)s1)c1cccnc1,-6.39% (inactive),–
CCCCN1C(=O)C(C)=C(C)C1OCCc1ccc(OC)c(OC)c1 (stereo not given),-0.0022% (inactive),–
Cc1ccnc(NC(=O)c2ccc(Cl)c([N+](=O)[O-])c2)c1,-21.5% (inactive),–
NS(=O)(=O)c1ccc(NC(=S)NC(=O)c2cccc(Br)c2)cc1,0.423% (inactive),–
COc1ccc(NC(=O)Cn2cc(C(=O)c3ccncc3)c(=O)c3cc(C)ccc32)cc1Cl,-0.896% (inactive),–
Cc1cc(C)c(S(=O)(=O)n2cc(C(C)C(N)C(=O)O)c3ccccc32)c(C)c1 (stereo not given),-0.251% (inactive),–
NCCN1CCN2C(=O)CN(C(=O)c3ccccc3)CC12 (stereo not given),0.907% (inactive),–
O=C(Nc1ccncc1)c1ccc(Cl)c([N+](=O)[O-])c1,–,26.9 µM (active)
Cn1sc(=O)c2cc(S(=O)(=O)NC3CC3)ccc21,–,15.1 µM (active)
COc1cc(NC(=O)COC(=O)CSc2ccc3ccccc3c2)c(C)cc1[N+](=O)[O-],0.214% (inactive),–
O=C(c1ccccc1)c1cc(-c2ccccn2)c(N2CCOCC2)s1,1.02% (inactive),–
O=C(NCc1ccc(Cl)c(Cl)c1)c1cccnc1,–,23.9 µM (active)
COc1ccc(-c2nc3c(s2)CCc2onc(-c4ccc(OC)cc4)c2-3)cc1,-0.904% (inactive),–
O=C(CCn1nnc2ccccc21)OCC(=O)c1ccc([N+](=O)[O-])cc1,-4.04% (inactive),–
COCCNC(=O)COc1ccc(N(C)S(=O)(=O)c2ccc3ccccc3c2)cc1,1.54% (inactive),–
CC(C)c1ccc(N2CCN(C(=O)c3ccccc3NC(=O)/C=C(\C(=O)O)c3ccccc3)CC2)cc1,0.784% (inactive),–
C/C(=N/Nc1ccc(Cl)cc1)c1cnnc(-c2ccccc2)n1,5.32% (inactive),–
O=C(Cn1c(COc2ccccc2)nc2ccccc21)Nc1cc(Cl)c(Cl)cc1Cl,-10.8% (inactive),–
Cc1ccc(C(CC(=O)O)NC(=O)c2ccc(S(=O)(=O)N3CCCC3)cc2)cc1 (stereo not given),-3.41% (inactive),–
Cc1cccc(NC(=S)NC23CN4CN(CN(C4)C2)C3)c1,-1.16% (inactive),–
Cc1ccc(C(=O)COC(=O)c2cccc(N3C(=O)c4c(C)nc5ccccc5c4C3=O)c2)cc1C,-6.05% (inactive),–
O=C(Nc1ccncc1)c1ccc([N+](=O)[O-])cc1Cl,-2.98% (inactive),–
Cc1c(C)c2ccc(OCC(=O)N3CCC(C(=O)O)CC3)c(C)c2oc1=O,-0.415% (inactive),–
OC(CNCC1CCCO1)Cn1c2ccc(Br)cc2c2cc(Br)ccc21 (stereo not given),-2.71% (inactive),–
CC1CCC(N2CC(=O)N(Cc3ccc4c(c3)OCO4)C(c3ccc(F)cc3)C2=O)CC1 (stereo not given),-0.311% (inactive),–

Structure (SMILES),"activity, negative = inhibition",Potency
COc1ccc(CCNC(=O)c2cnc(Cl)c(Cl)c2)cc1,-9.9% (inactive),–
COc1cccc(N=c2oc3c(C)ncc(CO)c3cc2C(N)=O)c1,-0.59% (inactive),–
CCOc1cccc(/C=N/N2C(=O)CSC2=S)c1O,–,7.57 µM (active)
CCOc1ccc(NCCC(=O)c2ccc3c(c2)OCO3)cc1,0.639% (inactive),–
COCc1ccc(C(=O)N2CCc3c([nH]c4ccccc34)C2c2ccccn2)s1 (stereo not given),-0.831% (inactive),–
O=C(CNC(=O)C1COc2ccccc2O1)N/N=C/c1cc(Br)c(O)c(Br)c1 (stereo not given),-4.63% (inactive),–
CC(C)[C@H](NC(=O)N1CCn2c1nc1ccccc12)C(=O)NCCc1ccccc1,10.6% (inactive),–
Cc1cccc(N=C2NC(=O)CS2)c1C,1.01% (inactive),–
Cc1ccc(S(=O)(=O)N2CCCCC2)cc1NC(=O)[C@@H]1CCCN1C(=O)c1cccs1,-2.04% (inactive),–
CCOCCOC(=O)C1=C(C)N(C)C(=O)NC1c1ccccc1F (stereo not given),0.633% (inactive),–
N=C1/C(=C/c2cccn2-c2cccc([N+](=O)[O-])c2)C(=O)N=C2SC=CN12,3.77% (inactive),–
S=c1[nH]c2ccccc2c2ccccc12,-0.408% (inactive),–
Cc1cccc(CCNS(=O)(=O)c2ccc(S(=O)(=O)NC3CCCC3)cc2)c1,0.864% (inactive),–
O=C1CSC(=S)N1c1ccc(O)cc1,-1.23% (inactive),–
Cn1nc(C(F)(F)F)cc1-c1ccc(/C=C(\C#N)C(=O)c2cccc(C(F)(F)F)c2)s1,-2.17% (inactive),–
Cc1ccc(C2CC(c3cccc(Br)c3)n3nc(N)nc3N2)cc1 (stereo not given),5.14% (inactive),–
COc1ccc(N2CCN(S(=O)(=O)c3ccc4c(c3)NC(=O)C(C)C(=O)N4)CC2)cc1 (stereo not given),-3.57% (inactive),–
O=C(O)CCN=C1CCc2ccccc2N1,1.34% (inactive),–
Nn1c(SCC(=O)Nc2ccc3c(c2)CCC3)nnc1C1CC1,2.26% (inactive),–
Nc1cc(N)nc(SCc2ccc(Cl)cc2)n1,-10.3% (inactive),–
Nc1ccc(Nc2cc(O)c3ncccc3c2)cc1,-7.91% (inactive),–
Cc1nc2ccccc2c(=O)n1NC(=O)c1ccccc1,2.74% (inactive),–
N/C(=N\OC(=O)CCCC(=O)O)c1ncc(C(F)(F)F)cc1Cl,0.924% (inactive),–
O=c1oc2ccccc2c(CNc2ccccc2)c1[N+](=O)[O-],1.56% (inactive),–
NC(=O)c1ccc(Nc2ccc3nonc3c2[N+](=O)[O-])cc1,0.218% (inactive),–
COC(=O)c1cccc(NC(=O)CN2CCC(NC(=O)c3cc(OC)c(OC)c(OC)c3)CC2)c1,0.362% (inactive),–
Cc1ccc(-c2nn(-c3ccccc3)cc2C(=O)NCCCN2CCCC2=O)cc1,4.23% (inactive),–

Structure (SMILES),"activity, negative = inhibition",Potency
Cc1cccc(NS(=O)(=O)c2cc(Cl)ccc2Cl)n1,-0.981% (inactive),–
O=C(Nc1cc(C(F)(F)F)ccc1Cl)c1cc2nc3c(c(C(F)(F)F)n2n1)CCCC3,-1.59% (inactive),–
Cn1c2cc(B(O)O)sc2c2cnn(Cc3ccccc3F)c(=O)c21,-19.7% (inactive),–
COc1ccc(C)cc1NC(=O)CCS(=O)(=O)c1cccc2nonc12,0.301% (inactive),–
O=C(CSc1nc2ccccc2c(=O)[nH]1)Nc1nc(-c2ccc(Br)cc2)cs1,–,2.69 µM (active)
O=c1ccc2c(-c3ccccc3S(=O)(=O)O)c3ccc(O)c(O)c3oc-2c1O,–,2.39 µM (active)
Cc1ccccc1NC(=O)Cc1nc(COC(=O)c2cccnc2Cl)cs1,0.473% (inactive),–
O=C(COc1ccc([N+](=O)[O-])cc1Cl)Nc1ccc2[nH]c(=O)[nH]c2c1,-0.514% (inactive),–
CS(=O)(=O)N(CC(=O)N1CCOCC1)c1cccc(Cl)c1Cl,-5.81% (inactive),–
CCOc1cc(/C=N/n2cnnc2)c(Br)cc1O,-1.74% (inactive),–
O=C(NNS(=O)(=O)c1ccccc1)c1cnn(-c2ccc(Cl)cc2)c1C(F)(F)F,0.989% (inactive),–
Nc1[nH][nH]c(=O)c1N=Nc1ccc2c(c1)OCO2,2.23% (inactive),–
NS(=O)(=O)c1ccc(CCNC(=S)Nc2ccc(S(N)(=O)=O)cc2)cc1,-9.91% (inactive),–
CCOc1ccc(/C=C/C(=O)N(CC)CC(=O)NCc2cccs2)cc1OC,0.107% (inactive),–
CCOC(=O)c1ccccc1NC(=O)CSc1nc2ccccc2c(=O)[nH]1,0.653% (inactive),–
CC(C)CN(CC(C)C)CC(O)CN(c1ccccc1)S(=O)(=O)c1ccccc1[N+](=O)[O-] (stereo not given),-3.71% (inactive),–
C=CCn1c(C23CC4CC(CC(C4)C2)C3)n[nH]c1=S,-0.991% (inactive),–
Cc1ccc(OCCCCc2c(C)n[nH]c2C)cc1,0.85% (inactive),–
CCCNC(=O)NC(=O)COC(=O)CC(NC(N)=O)c1ccc(Cl)cc1 (stereo not given),-0.0234% (inactive),–
N#Cc1ccccc1-n1c(N)c(C(=O)N2CCCC2)sc1=S,0.585% (inactive),–
CCc1ccc(Nc2nnc(SCC(=O)c3ccc4c(c3)NC(=O)CO4)s2)cc1,-3.38% (inactive),–
Nc1nc(SCc2ccc([N+](=O)[O-])cc2)c2ncn(C3OC(CO)C(O)C3O)c2n1 (stereo not given),–,12 µM (active)
O=C(COC(=O)c1cccs1)NCc1cccs1,0.216% (inactive),–
Cc1c(C)c(C)c2[nH]c(=S)[nH]c2c1C,4.32% (inactive),–
